KinaseGlo FLuc: Counterscreen for Luciferase (Kinase-Glo TM) Inhibition. Kinase-Glo luciferase, ATP luminescence, 8 min. Potency, µM (highest dose often 38.3 µM), inactives show at the highest dose activity change, negative = inhibition, usual class: inhibitors. Luciferin 4-monooxygenase (Photuris pensylvanica), Q27757. hit rate 0.28% among 200,000. AID 1379, 2008; note: % is set by controls: 0 for no effect and ±100 for the full control effect; nearly all actives have a fitted effect of over 60% in size
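Inhibition of Kinase-Glo luciferase light generation was assessed at 10 uM ATP in pH 7.2 imidazole buffer, with luminescence measured after eight minutes at ambient temperature.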
ELG1 genotox: qHTS screen for small molecules that induce genotoxicity in human embryonic kidney (HEK293T) cells expressing luciferase-tagged ELG1 | HEK293T ELG1-luciferase reporter, luminescence, 16 h | Potency, µM (top dose mostly 46 µM), without a hit: at the top dose activity change, positive = activation, usual class: activators | hit rate 1.3% among 330,000; note: % of control where 0% means no effect; nearly all actives have a fitted effect of over 60% in size
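Genotoxic stress is detected as increased luminescence from luciferase-tagged ELG1 in HEK293T cells, measured with ONE-Glo after a 16 hr treatment at 37 °C.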
SMN2 splice enh: qHTS Assay for Enhancers of SMN2 Splice Variant Expression; AID 1458, 2008; Potency, µM (top dose mostly 46.1 µM), without a hit: at the highest dose activity change, positive = activation, usual class: activators; HEK293 SMN2-luciferase splicing reporter, luminescence, 30-36 h; hit rate 2.8% among 210,000; note: % of control where 0% means no effect; nearly all actives have a fitted effect of over 55% in size
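HEK293 cells carry an SMN2 […]–luciferase reporter in which exon 7 inclusion puts luciferase in frame. Cells were plated 10-12 h before compound addition, then incubated 30-36 h at 37C. ONE-Glo luminescence was read; sodium butyrate at 4.5 mM final served as control.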
FLuc modulator: qHTS profiling assay for firefly luciferase inhibitor/activator using purifed enzyme and Km concentrations of substrates (counterscreen for miR-21 project); Luciferin 4-monooxygenase (Photinus pyralis), P08659; purified FLuc, Km substrates, luminescence inhibition; Potency, µM (doses to about 57.5 µM), for the others: top-dose activity change, negative = inhibition, usual class: inhibitors; hit rate 6.9% among 360,000; AID 588342, 2011;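 note: plate controls were vehicle for no effect and reference inhibitor for full effect; nearly all actives have a fitted effect of over 55% in size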
Target sequence (P08659 whole entry, looked up): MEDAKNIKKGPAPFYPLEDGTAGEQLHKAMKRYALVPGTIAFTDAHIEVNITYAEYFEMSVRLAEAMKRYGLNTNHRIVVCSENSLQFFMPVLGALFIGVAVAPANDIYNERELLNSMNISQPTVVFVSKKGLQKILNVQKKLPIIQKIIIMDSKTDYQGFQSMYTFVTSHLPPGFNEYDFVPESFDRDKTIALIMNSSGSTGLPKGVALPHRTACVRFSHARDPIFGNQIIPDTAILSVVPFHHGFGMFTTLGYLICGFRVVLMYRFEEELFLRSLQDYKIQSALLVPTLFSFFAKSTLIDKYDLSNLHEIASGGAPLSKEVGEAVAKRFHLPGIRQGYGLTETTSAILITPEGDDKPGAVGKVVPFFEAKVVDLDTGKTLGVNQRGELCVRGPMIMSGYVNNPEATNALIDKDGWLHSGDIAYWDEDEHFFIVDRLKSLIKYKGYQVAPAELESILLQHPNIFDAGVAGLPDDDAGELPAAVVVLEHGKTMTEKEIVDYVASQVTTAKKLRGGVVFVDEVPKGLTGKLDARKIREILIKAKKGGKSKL
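Purified P. pyralis luciferase (10nM final) with 10uM D-luciferin and 10uM ATP (Km levels) in 50mM Tris acetate pH 7.5, 10mM Mg acetate, 0.01% Tween-20, 0.05% BSA; qHTS 6-point titration, ~60 µM downward; luminescence read.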
NPC1 promoter act: qHTS Assay for NPC1 Promoter Activators | Huh7 NPC1 promoter luciferase reporter, 24 h | hit rate 2.4% among 320,000 | Potency, µM (series often up to 9.22 µM), for inactives: at the top dose activation, hits mostly activators | AID 485313, 2010; note: % of control where 0% means no effect; nearly all actives have a fitted effect of over 60% in size
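Cells: Huh7 expressing luciferase under the NPC1 promoter, 1500/well. Seeded 2 h, compound added, incubated 24 h at 37 °C. Luciferase reagent, 10 min ambient, then luminescence.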
Rab9 prom act: qHTS Assay for Rab9 Promoter Activators; Huh7 Rab9 promoter-luciferase reporter, luminescence, 24 h; Potency, µM (series often up to 9.22 µM), inactives show at the top dose activation, negative = inhibition, most hits filed as activators; hit rate 2.8% among 320,000; AID 485297, 2010; note: % of control where 0% means no effect; nearly all actives have a fitted effect of over 60% in size
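Huh7 cells stably carrying Rab9 promoter–luciferase reporter, plated 1500 cells/well, compound added after 2 h and incubated 24 h at 37 °C; luciferase luminescence then read after 10 min with detection reagent.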
Numbers without * were called inactive; ? = inconclusive; / = not tested or not shown; [ ] = remark or other dose. This is a sample that favours compounds with a hit; in the whole collection about 7.4% have one here. Calls come from the whole dose curve; as a rule, active = well fitted curve in the direction sought with a large enough effect; inconclusive = small, poorly fitted or top-dose-only effect, or another doubt; inactive = no such curve, though single readings can be large; an effect the other way counts as inactive or inconclusive. Potency is the fitted concentration of half-maximal effect.

SMILES | KinaseGlo FLuc | ELG1 genotox | SMN2 splice enh | FLuc modulator | NPC1 promoter act | Rab9 prom act
CCCOc1cccc(OCC(=O)Nc2nc3ccccc3[nH]2)c1 | 5.5% | 4.9% | -22.1% | ? | -3.8% | -2.3%
O=C(N/N=C/c1c[nH]c2ccccc12)c1ccccc1 | / | ? | / | 13.5µM* | ? | ?
O=C(COc1ccccc1)Nc1cccc(-c2nc3ccccc3[nH]2)c1 | -7.1% | -1.6% | ? | 16.9µM* | -0.6% | -1.3%
N#C/C(=C\c1ccccc1)C(=O)Nc1ccccn1 | / | -0.4% | / | 15.1µM* | 0.2% | 5.2%
CC(C)n1c(O)c(/C=C2\C=Nc3ccccc32)sc1=Nc1ccccc1 | -0.9% | -0.7% | -14.6% | -1.6% | -4.7% | 0.3%
Cc1nnc(NC(=O)c2ccco2)s1 | 3.4% | 7.2% | 5.6% | 0.1% | -1.2% | 2.4%
Nc1cc(=O)[nH]c(SCC(=O)Nc2nnc(-c3ccccc3)s2)n1 | -0.2% | 7.0% | 19.6% | 23.9µM* | 7.6% | 13.9%
COc1ccc(C2CC2/C(C)=N/OC(=O)c2cccs2)cc1 (stereo not given) | -2.4% | 1.3% | 11.1% | 23.9µM* | 0.4% | -0.3%
O=C(c1ccccc1-c1nc(-c2ccccc2)no1)N1CCCC1 | -0.7% | 12.4% | ? | 26.9µM* | -0.6% | -2.4%
Cc1ccc2c(c1)c1c(c(=O)n(-c3ccccc3)c(=O)n1Cc1ccccc1C)n2C | / | / | / | -5.0% | / | /
COc1cccc(CN(C)C(=O)c2cc(COc3ccc4ncccc4c3)on2)c1 | 1.7% | -12.4% | / | -13.7% | -27.4% | -55.7%
CCOC(=O)Cc1csc(N/N=C\c2ccccc2OC)n1 | / | 7.6% | / | 10.7µM* | 25.9% | 19.6%
O=C1CCn2nc(-c3ccc(Cl)cc3)cc2N1 | 0.5% | ? | 12.6µM* | 19µM* | ? | ?
COC(=O)C1=C(C(=O)OC)[C@@H]2N(C)c3ccc(OC)cc3[C@@]23C[C@@H](C(=O)OC)N(S(=O)(=O)c2ccc(C#N)cc2)C3=N1 | -2.5%[7.66 µM] | / | -0.5%[9.22 µM] | / | / | /
Brc1ccc(COc2ncnc3ccccc23)cc1 | -1.3% | 0.3% | 5.6% | 1.0% | 0.6% | 11.8%
Cc1noc(NS(=O)(=O)c2ccc(NC(=O)/C=C/c3ccc(C(C)C)cc3)cc2)c1C | / | 0.9% | / | 10.7µM* | -1.2% | -0.9%
Cc1nc(NC(=O)CSc2ccc(-c3nc4ccccc4[nH]3)cn2)sc1C | -5.1% | ? | 17.4% | -12.9% | ? | ?
CCOc1ccc(/C=C2\SC(=S)N(CC(=O)N(CCO)C(C)(C)C)C2=O)cc1 | -3.7% | -7.8% | -15.4% | 12µM* | 0.3% | -2.1%
Cc1ccc(S(=O)(=O)Nc2ccc(O)c(C(=O)O)c2)c(C)c1 | 0.4% | / | / | / | / | /
Cc1ccc(-c2ccc(CO)o2)cc1N | -3.5% | -19.0% | -47.1% | -18.3% | 8.1% | -9.1%
O=C(O)[C@@H]1CS[C@@]2(CCCN(Cc3ccccc3)C2)N1 | -2.1%[7.66 µM] | / | 2.4%[9.22 µM] | / | / | /
CC(=O)Nc1cccc(NC(=O)Nc2cccc3ccccc23)c1 | / | -2.3% | / | -8.7% | -2.9% | 0.7%
Cn1c(=O)c(CCc2ccccc2)nc2cnc(Oc3ccccc3)nc21 | -2.5% | / | -17.1% | / | / | /
COc1ccc(/C=N/NC(=O)c2ccc3nc[nH]c3c2)c(OC)c1 | / | -0.9% | / | 16.9µM* | -11.0% | -2.5%
COc1cc(/C=N/c2oc(C)c(C)c2C#N)cc(Br)c1O | / | 0.2% | / | 15.1µM* | -0.9% | -2.6%
SMILES | KinaseGlo FLuc | ELG1 genotox | SMN2 splice enh | FLuc modulator | NPC1 promoter act | Rab9 prom act
COc1ccc(-n2cnc3cc(N)ccc32)cc1 | -2.1% | ? | 14.1µM* | ? | 25.8% | 19.8%
Cc1cc(NC(=O)c2cccc(F)c2)no1 | -6.6% | ? | 13.9% | ? | 25.8% | 26.2%
COC(=O)c1ccc2[nH]c3c(c2c1)CC(C)CC3 (stereo not given) | / | ? | / | 12µM* | 20.1% | 11.4%
COc1ccc(C(=O)Nc2ccccc2C(=O)N/N=C/c2ccccn2)cc1OC | / | 20.6µM* | / | 0.849µM* | -8.4% | -14.1%
Cc1c(C(=O)N2CCCC2)oc2c1-c1nn(CC(=O)NCc3cccc(Br)c3)cc1CC2 | / | / | / | -17.9% | / | /
Cc1nn(Cc2c(Cl)cccc2Cl)c(C)c1NC(=O)c1cc(C(C)C)on1 | 1.8% | -4.1% | 3.55µM* | -0.6% | 1.0% | 0.0%
Cc1ccc(NC(=S)NC2CCCC2)cc1C | 1.0% | 6.4% | ? | ? | 10.3% | ?
O=C(COc1ccccc1[N+](=O)[O-])N1CCCc2ccccc21 | / | -2.2% | / | -8.2% | 2.3% | 9.7%
CCOc1ccc(NC(=O)c2ccc3c(c2)CCN3S(=O)(=O)c2ccc(Cl)cc2)cc1 | / | / | -5.7% | -2.4% | / | /
CCN(CC)c1ccc(NC(=O)Nc2ccccc2C(F)(F)F)cc1 | -7.5% | 0.2% | 6.9% | -18.9% | ? | 3.16µM*
COc1ccccc1C(=O)O/N=C(\c1ccccc1)c1ccncc1 | 3.2% | 0.3% | -0.3% | -0.3% | -1.5% | -3.9%
Cc1ccc(C2=NNC(C(O)C(O)C(O)C(C)O)S2)cc1 (stereo not given) | -1.1% | ? | -2.9% | 23.9µM* | 27.3% | 17.2%
CCc1nnc(NC(=O)CSc2ccc(-c3nc4ccccc4[nH]3)cn2)s1 | -10.7% | ? | ? | ? | ? | 2.51µM*
Cc1ccc(NC(=O)c2cnn3c(C(F)F)cc(-c4ccccc4)nc23)cc1F | / | / | -14.6% | 2.8% | / | /
N#CCSc1nnc(-c2sc3ccccc3c2Cl)o1 | -0.8% | 2.0% | -23.2% | 16.9µM* | 0.9% | 12.2%
Cc1ccc(Cl)cc1N1CCN(C(=O)CCSCc2ccccc2F)CC1 | / | / | / | 1.4% | / | /
COc1ccc(/C=C/C(=O)NC(=S)NNC(=O)c2cccnc2)cc1 | 2.2% | -0.4% | 4.4% | 23.9µM* | -1.3% | -1.1%
Cc1ccccc1-c1nnc(-c2cccs2)o1 | -11.1% | ? | 20µM* | 12µM* | 18.5% | ?

Bioassay records deposited in PubChem by National Center for Advancing Translational Sciences (NCATS).
